According to PubChem BioAssay AID614 (Sanford-Burnham Center for Chemical Genomics, 2007):
Screen size: about 21,000 compounds; fewer than 10 were called active. The list is a sample of the results. A number with no mark means an inactive call.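 The calls were made as follows: active = inhibition above 50% at the 20 µM single-dose screen; inactive = the rest.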

Target: Alkaline phosphatase, tissue-nonspecific isozyme (Homo sapiens) (UniProt P05186)
Test: human TNAP enzyme inhibitors, primary screen, biochemical, colorimetric, phosphate release readout (AID 614)
Conditions: purified TNAP, pNPP, malachite green phosphate absorbance; at 20 µM; active compounds read high

Alkaline phosphatase, tissue-nonspecific isozyme (Homo sapiens), sequence (P05186 whole entry, looked up): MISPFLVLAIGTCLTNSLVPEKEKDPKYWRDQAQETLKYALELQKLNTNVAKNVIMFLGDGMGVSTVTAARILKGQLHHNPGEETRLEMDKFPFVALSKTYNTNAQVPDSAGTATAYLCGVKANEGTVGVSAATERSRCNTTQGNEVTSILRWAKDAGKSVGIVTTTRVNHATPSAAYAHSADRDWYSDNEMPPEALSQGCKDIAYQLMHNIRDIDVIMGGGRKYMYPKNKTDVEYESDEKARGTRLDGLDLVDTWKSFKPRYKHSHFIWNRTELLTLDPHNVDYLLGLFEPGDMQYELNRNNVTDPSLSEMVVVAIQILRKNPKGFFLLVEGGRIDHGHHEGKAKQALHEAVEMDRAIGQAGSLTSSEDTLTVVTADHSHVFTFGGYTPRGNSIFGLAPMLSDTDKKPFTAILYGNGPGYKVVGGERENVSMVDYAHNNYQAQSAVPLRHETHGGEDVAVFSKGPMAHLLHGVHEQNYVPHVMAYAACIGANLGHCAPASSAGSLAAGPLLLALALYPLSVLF

Row | SMILES | inhibition
1 | CC1Cc2ccccc2N1C(=O)CSc1nc2ccccc2o1 (stereo unspecified) | 14%
2 | CCCn1c(SCC(N)=O)nnc1C(C)C | 3.8%
3 | COC(=O)CNC(=O)c1ccc2c(c1)S(=O)(=O)c1ccccc1C2=O | 14.1%
4 | O=C(Oc1ccccc1)c1ccc2nccnc2c1 | 8.8%
5 | CC(Sc1nncs1)C(=O)NCc1ccc2c(c1)OCO2 (stereo unspecified) | 18.9%
6 | C=CCn1c(C2CC(=O)N(c3ccc(C)cc3)C2)nc2ccccc21 (stereo unspecified) | 8.4%
7 | c1ccc2c(CNn3cnnc3)cccc2c1 | 4%
8 | O=c1cc(CSc2ccc(Cl)cc2)nc(N2CCOCC2)[nH]1 | -11.8%
9 | CCCc1nc2c3cnn(-c4cccc(Cl)c4)c3ncn2n1 | -13.7%
10 | Cn1c(=O)c2c(nc(OCc3cccnc3)n2Cc2ccccc2)n(C)c1=O | 0%
11 | O=C(CCCC(=O)N(CC(=O)NC1CCCC1)Cc1ccccc1Cl)Nc1ccccn1 | 10.7%
12 | CC12C(=O)N(n3cnnc3)C(=O)C1C1C=CC2C1 (stereo unspecified) | -18.4%
13 | Cn1cnc2c1c(=O)n(Cc1c(Cl)cccc1Cl)c(=O)n2C | 7.6%
14 | COc1ccc(-n2c(C)nc3c(cnn3-c3ccccc3)c2=O)cc1 | -8.2%
15 | CC(=O)Nc1ccc(S(=O)(=O)N2CCCC2C(=O)O)cc1 (stereo unspecified) | 10.8%
16 | COCCn1nnnc1C(c1ccccc1Cl)N1CCN(c2ccccc2OC)CC1 (stereo unspecified) | 8.5%
17 | CC(Cc1cccs1)NC(=O)NC1CCCCC1 (stereo unspecified) | 10%
18 | CS(=O)(=O)N(CC(=O)N1CCN(c2cccc(Cl)c2)CC1)c1ccccc1 | 0%
19 | O=C(CSc1nnc(-c2cccnc2)n1Cc1ccco1)c1ccc(Cl)cc1 | 8.1%
20 | CCN1C(=O)/C(=C\N2CCN(c3ccccc3)CC2)SC1=S | 10.1%
21 | O=C(Nc1c(-c2ccccc2)nc2c(Br)cc(Br)cn12)c1ccco1 | 9.2%
22 | Cc1ccc(C2(c3ccc(C)cc3)NC(=O)N(Cc3c(C)noc3C)C2=O)cc1 | -2%
23 | COC(=O)[C@H](C)NC(=O)Nc1ccc(OC(F)(F)F)cc1 | 4.2%
24 | Cc1csc(NC(=O)CN2CCCCCC2)n1 | 14.8%
25 | COc1ccc(-c2nc3n(c2Br)CCC3)cc1 | 0%
26 | CCOC(=O)N1CCN(C(=O)C2CCN(S(C)(=O)=O)CC2)CC1 | -0.3%

Row | SMILES | inhibition
27 | O=S(=O)(NCc1ccccn1)c1ccc(Br)s1 | -2.3%
28 | COCCNC(=O)CN(C(=O)CCC(=O)Nc1cc(C)on1)c1ccc(C)cc1C | 14.4%
29 | CN1CCN(S(=O)(=O)c2ccc(NC(=O)C3CCCO3)cc2)CC1 (stereo unspecified) | 11.5%
30 | C=CCNc1nc(C)nc(OC)n1 | -2.9%
31 | CCc1cc(=O)oc2cc(C)cc(OC(C)C(=O)O)c12 (stereo unspecified) | 8.6%
32 | O=S(=O)(O)c1nc2ccccc2n1Cc1ccc(Cl)cc1Cl | 0%
33 | CCNC(=O)CCc1nc(-c2ccc(C(C)(C)C)cc2)no1 | 2%
34 | CC1(C)Oc2ccc(C(=O)N3CCOCC3)cc2N(CC(=O)Nc2ccccc2)C1=O | -16.7%
35 | COc1cccc(C2/C(=C(/O)c3ccc(F)cc3)C(=O)C(=O)N2CCN(C)C)c1 (stereo unspecified) | 0.4%
36 | Cc1cccc(N)c1SC1CCCCC1O (stereo unspecified) | 9.2%
37 | CC(C)(C)n1nnc(CCc2nnn(C(C)(C)C)n2)n1 | 0.3%
38 | CCOC(=O)CSc1nnc(NC(=O)c2cccc(S(=O)(=O)N3CCCC3)c2)s1 | 9.6%
39 | C=CCNc1nnc(C)c2ccccc12 | 15.4%
40 | COCCNC(=O)C(C#N)c1nc2ccccc2nc1N1CCN(Cc2ccc3c(c2)OCO3)CC1 (stereo unspecified) | 8.2%
41 | CC1COC2C(O1)N(S(C)(=O)=O)CCN2S(C)(=O)=O (stereo unspecified) | 3.4%
42 | CCn1cc(C(=O)NCc2ccc(OC)cc2OC)c(=O)c2ccc(C)nc21 | 9.9%
43 | Cc1cccc(NC(=O)c2ccccc2NC(=O)C(C)(C)C)n1 | 0.8%
44 | Cc1cc(C)cc(NC(=O)N2CCC(NC(=O)c3ccc(F)cc3)CC2)c1 | 7.3%
45 | CSc1nsc(SC)c1NC(=O)OC1CCCCC1 | 0%
46 | COCc1nc2ccccc2n1Cc1ccccc1Br | 1.7%
47 | c1nnc2c3c4c(sc3ncn12)CCC4 | 9.7%
48 | Cc1cc(Cl)c(S(=O)(=O)NCc2cccnc2)cc1OCC(N)=O | 5.5%
49 | O=C(O)c1ccc(NS(=O)(=O)c2cccc3nsnc23)cc1 | 11.8%
50 | Cn1c(=O)[nH]c(=O)c2c1nc(Br)n2CCCCSc1nc2ccccc2o1 | 1.3%
51 | CCOC(=O)c1sc(NC(=O)CSc2nnc(-c3ccco3)o2)c(C(=O)OCC)c1C | 7.3%
52 | Cc1nc(N2CCCC2C(=O)O)c2oc3ccccc3c2n1 (stereo unspecified) | 10.7%

Row | SMILES | inhibition
53 | Cc1nc(NCCN)c(C#N)c2c1COC(C)(C)C2 | 5.7%
54 | O=S(=O)(NCc1ccccn1)c1ccc(F)cc1 | 9.6%
55 | CCN(CC)C(=O)CSc1nnc(-c2cnccn2)n1-c1ccc(C)cc1 | 2.9%
56 | Cc1ccc(S(=O)(=O)Nc2ccccc2CNc2c(C)n(C)n(-c3ccccc3)c2=O)cc1 | 12.4%
57 | CCC1CCCCN1C(=O)Nc1cccc(NC(=O)N2CCCCC2CC)c1 (stereo unspecified) | 6.5%
58 | Cc1ccc2nc(-c3ccccc3)cc(C(=O)O)c2c1 | 2.9%
59 | COc1ccc(Cl)cc1NC(=O)C1CC(=O)N(c2ccc(F)cc2)C1 (stereo unspecified) | 4.2%
60 | CCOC(=O)Cn1c(SC)nc2sc3c(c2c1=O)CC(C)(C)OC3 | 11.5%
61 | CCOC(=O)CCc1c(C)c2ccc(OCc3nn[nH]n3)c(C)c2oc1=O | -5.8%
62 | Cc1noc(C)c1CSc1nnc2ccc3ccccc3n12 | 12.2%
63 | COc1ccc(CCn2c(-c3ccco3)nc3nc4ccccc4nc32)cc1OC | 1.5%
64 | Cc1cccc2cc(CN(Cc3ccc4c(c3)OCO4)Cc3nnnn3C3CCCC3)c(=O)[nH]c12 | 15%
65 | COc1cc(C(=O)N(Cc2ccc(N(C)C)cc2)C2CCS(=O)(=O)C2)cc(OC)c1OC (stereo unspecified) | 8%
66 | CCOC(=O)CC1=CC(=O)Nc2ccccc2N1 | 2.4%
67 | Cc1cc(C)cc(OCc2nnc(SCC(=O)OC3CCCCC3)o2)c1 | -4.5%
68 | COC(=O)c1nc(NC(=O)c2ccc(Cl)cc2)n[nH]1 | 1.5%
69 | CCC1SC2=NCCN2C1(O)c1ccc(Cl)cc1 (stereo unspecified) | 3.8%
70 | CCSc1nc(=S)n(CC)c(C)c1C(C)=O | 5.7%
71 | Cc1ccc2nc(NC3=NCN(CCc4ccccc4)CN3)nc(C)c2c1 | 10.4%
72 | O=C(CN(c1ccc2c(c1)OCCO2)S(=O)(=O)c1ccccc1)Nc1ccc2c(c1)OCO2 | 5.3%
73 | O=S(=O)(NCC1CCCO1)c1ccc2ccccc2c1 (stereo unspecified) | 8.8%
74 | CCn1c(SCC(=O)Nc2nc3ccc(OC)cc3s2)nnc1-c1ccoc1C | 1.9%
75 | CSCC[C@H](NC(=O)NCc1cccs1)C(=O)O | -0.1%
76 | COC(=O)c1ccc(CSc2nncn2C)cc1 | 11%
77 | COc1cccc(N(CC(=O)Nc2cccc(F)c2)S(C)(=O)=O)c1 | 0.7%
78 | CCOP1(=O)C=C(C(C)(C)C)OC1c1ccc(F)cc1 (stereo unspecified) | -0.2%

Row | SMILES | inhibition
79 | CCN1CCN(C(=O)c2ccccc2N(C)S(=O)(=O)c2ccc(C)cc2)CC1 | 11.4%
80 | Nn1c(SCC(=O)NC(=O)NC2CCCC2)nnc1-c1ccccc1F | 15.5%
81 | CCCn1c(SCC(=O)c2ccc3c(c2)OCCO3)nnc1C(C)C | 11.4%
82 | O=C(Nc1cccc2c1CCCC2)C1CCN(C(=O)NC2CCCCC2)CC1 | 15.2%
83 | COc1ccc2c(c1)C(C)=CC(C)(C)N2C(=O)CNCc1ccc2c(c1)OCO2 | 6.2%
84 | COc1ccc(NS(=O)(=O)c2ccc(NC(=O)C(C)(C(F)(F)F)C(F)(F)F)cc2)nn1 | 3.4%
85 | Cc1ccc(C(=O)CS(C)(=O)=O)cc1 | -1.2%
86 | Clc1ccc(CSc2nnc([C@@H]3CCCN3)o2)cc1 | 13%
87 | COC(=O)C1C(=O)CC(C)(O)C(C(=O)OC)C1c1ccc2c(c1)OCO2 (stereo unspecified) | 9.9%
88 | CN(C)Cc1c(C#N)c2ccccc2n1C | -22.9%
89 | C=CCn1c(CC(=O)Nc2cccc(OC)c2)nnc1SCC(=O)NC1CCCCC1 | -6.2%
90 | Cc1cc(Br)ccc1NC(=O)C1CCCO1 (stereo unspecified) | 0%
91 | Cc1ccc(C(=O)CSc2nc3ccccc3c(=O)n2N)o1 | 6%
92 | CCCCC(CCC(=O)Nc1ccc(C(=O)OCC)cc1)C(=O)O (stereo unspecified) | 6%
93 | Fc1cnc(N2CCOCC2)nc1NCc1ccccc1 | -0.4%
94 | CCOC(=O)CN(C(=O)CN1CCOCC1)c1ccc(Br)cc1 | -1.5%
95 | O=C(O)COc1nsnc1N1CCOCC1 | 10.4%
96 | O=C1CCC(C(=O)Nc2ccc(OC(F)F)cc2)N1 (stereo unspecified) | 21.3%
97 | Cc1cccc(Cn2c(N3CCN(c4ccccc4)CC3)nc3c2c(=O)n(C)c(=O)n3C)c1 | 8.8%
98 | O=C1CC(N2CCN(C(c3ccccc3)c3ccccc3)CC2)C(=O)N1 (stereo unspecified) | 7.9%
99 | COC(=O)c1ccc(N(CC(=O)NC2CCCC2)C(=O)CNC(=O)c2ccco2)cc1 | 0%
100 | Cc1ccc(C)c(NC(=O)C2CCCN2C(=O)OC(C)(C)C)c1 (stereo unspecified) | -3.4%
101 | O=C(NCc1ccc(Cl)cc1)c1cc2c(nc3sccn32)s1 | 12.4%
